In PubChem BioAssay AID624351 (Southern Research Specialized Biocontainment Screening …, 2012):
Hit rate of the full screen: of about 2,400 compounds, about 1,400 (58%) were called active.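 The calls were made as follows: active = inhibition of 30% or more at any tested dose; inconclusive = primary hits over the limit that were never retested; inactive = the rest.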 The set was probably picked from earlier hits. This is one part of the list.

Assay: ADP Hunter readout inhibition without MgcRacGAP – biochemical, coupled enzyme counter-screen, artefact control for MgcRacGAP inhibitor project, dose response (AID 624351);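 also: signal is the ADP detection kit reading of free GDP without any GAP enzyme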
Settings: fluorescence, no MgcRacGAP; series mostly up to 80 µM

| Compound | IC50 |
| --- | --- |
| Oc1ccc(Br)cc1C=Nc1ccc2[nH]ncc2c1 | 48.2 µM (active) |
| O=C(Cc1coc2cc(O)ccc12)N1CCN(S(=O)(=O)c2ccc(Br)cc2)CC1 | 21.6 µM (active) |
| O=C(c1ccc(F)cc1)N1CCN(C2CCCCC2)CC1 | inactive |
| CCN(CC)CCOCCOc1ccc(Cl)c2ccccc12 | inactive |
| CN(C)c1nc(Oc2ccc(/C=N/O)cc2)nc(N(C)C)n1 | inactive |
| CN1C(=O)/C(=C/C=C2\SCCN2C)N(C)C1=S | 26.6 µM (active) |
| Nc1ccc2c(c1Br)Cc1ccccc1-2 | 59.2 µM (active) |
| COc1cc(/C=N/NC(=O)c2nnn(-c3nonc3N)c2C(C)C)ccc1O | 40.7 µM (active) |
| COc1cc(/C(C)=N\NC(=O)CSc2nc3ccccc3n2C)ccc1O | 39.3 µM (active) |
| Cc1[nH]c2ccccc2c1/C=N/Nc1nncn1N | 62.6 µM (active) |
| O=S(=O)(O)c1cc(O)c2ccc(Nc3ccccc3)cc2c1 | inactive |
| COCCNCC(=O)Nc1ccc(C)c(S(=O)(=O)N2CCCCC2)c1 | inactive |
| CC(C)(C)CC(C)(C)NCC(=O)Nc1c2c(nc3ccccc13)CCC2 | inactive |
| Cc1ccc2nc(/C(C#N)=C/c3ccc(O)c(O)c3)[nH]c2c1 | 26.8 µM (active) |
| CC(=O)Nc1ccc(NC(=O)C(C)OC(=O)COc2ccc(Nc3ccccc3)cc2)cc1 (stereo unspecified) | inactive |
| O=C(Cc1coc2cc(O)ccc12)NNC(=O)c1cccs1 | 33.8 µM (active) |
| CCN(CC)CC(C)(C)C(=O)/C=C/c1ccc(/C=C/C(=O)C(C)(C)CN(CC)CC)cc1 | inactive |
| C=CCc1cc(OC)ccc1OCCN1CC(C)OC(C)C1 (stereo unspecified) | inactive |
| c1cc2c(cc1CNc1ccc(N3CCOCC3)cc1)OCO2 | 4.31 µM (active) |
| N#C/C(=C\c1cccnc1)C(=O)Nc1cccc2ccccc12 | inactive |
| COc1ccc(OCCn2ccnc2C)cc1 | inactive |
| CN(C)c1ccc(Sc2ccc3nc(N)nc(N)c3c2)cc1 | 53.7 µM (active) |

| Compound | IC50 |
| --- | --- |
| Oc1ccc(/C=N/Nc2ncc(Cl)cc2Cl)cc1 | 21.5 µM (active) |
| COc1ccc(NCc2nnc(SCC(=O)Nc3ccccc3OC)o2)cc1 | inactive |
| COc1cc2c(cc1OC)C(c1cc(Br)c(OC)c(OC)c1)CC(=O)N2 (stereo unspecified) | inactive |
| COc1cc(/C=N/NC(=O)CCc2ccccc2)ccc1O | 29.9 µM (active) |
| CCOC(=O)Nc1ccc(OC(=O)Oc2ccc(NC(=O)OCC)cc2)cc1 | 41.3 µM (active) |
| CCS(=O)(=O)C1=NN2C(=N)/C(=C\c3ccc(SCc4ccco4)o3)C(=O)N=C2S1 | inactive |
| C=CCc1cc(Cl)ccc1OCCN(C)C | inactive |
| Cc1cccc(-c2n[nH]c(=S)n2/N=C/c2ccco2)c1 | 78.9 µM (active) |
| O=C1CC(SC(=S)C2CCCC2=O)C(=O)N1 (stereo unspecified) | inactive |
| COc1cc(C2NC(=O)C(C#N)=C(S)N2c2ccc(C)cc2)ccc1OC(C)C (stereo unspecified) | inactive |
| CC1(C)CC(=O)C(C(C2=C(O)CC(C)(C)CC2=O)c2ccc(Br)s2)C(=O)C1 (stereo unspecified) | inactive |
| CCOc1cc(/C=C2\SC(N)=NC2=O)ccc1O | 55.5 µM (active) |
| Cc1ccc(/C=[N+](\[O-])c2ccc(N(C)C)cc2)c2nsnc12 | 16.1 µM (active) |
| COc1ccc2nc(C)cc(SCC(=O)N/N=C/c3ccc(O)c(O)c3)c2c1 | 28 µM (active) |
| CCOc1cc(/C=N\NC(=O)CC(=O)NCCc2ccccc2)ccc1O | 46 µM (active) |
| CCC(=Nc1ccc(N)cc1)C1=C(O)C(C(=O)OC)C(C)(C)CC1=O (stereo unspecified) | 7.76 µM (active) |
| Cc1ccccc1N1C(S)=C(C#N)C(=O)NC12CCCCC2 | inactive |
| N=C1/C(=C\c2ccc(Br)o2)C(=O)N=C2SC(CC(=O)N3CCCCC3)=NN12 | inactive |
| CCOc1cc(CNc2ccc(N3CCOCC3)cc2)cc(Br)c1OCC | 16.9 µM (active) |
| O=C(O)c1ccc2c(c1)[C@@H]1C=CC[C@@H]1[C@H](c1ccccn1)N2 | inactive |
| OC(CON=C1c2ccccc2-c2ccccc21)CN1CCNCC1 (stereo unspecified) | inactive |
| CCOc1cc(/C=N/NC(=O)CCc2n[nH]c(=O)[nH]c2=O)ccc1O | 55.6 µM (active) |

| Compound | IC50 |
| --- | --- |
| CCOC(=O)C(NC(=O)N(C)C)(Nc1sc(C)c(CC)c1C#N)C(F)(F)F (stereo unspecified) | inactive |
| Cc1ccc2nc(/N=C(\N)NC(=O)N3c4ccccc4Sc4ccccc43)nc(C)c2c1 | inactive |
| CCCc1nc2ccccc2c(=O)n1/N=C/c1ccc(O)c(O)c1 | 41.7 µM (active) |
| CN1CCN(CCCN2c3ccccc3Sc3ccc(Cl)cc32)CC1 | 83.1 µM (active) |
| COc1ccc(NCc2ccc([N+](=O)[O-])s2)c(OC)c1 | 33.3 µM (active) |
| COc1cccc2c1C(=O)c1c(O)c3c(c(O)c1C2=O)C[C@@](O)(C(=O)CO)C[C@@H]3OC1CC(N)C(O)C(C)O1 (stereo partly specified) | inactive |
| Oc1ccc(/C=N/Nc2cccc(Cl)n2)c(O)c1 | 25.6 µM (active) |
| Cc1nc(N)sc1-c1ccccc1 | 80.8 µM (active) |
| C=CCc1cc(C)ccc1OCCCn1ccnc1 | inactive |
| Cc1ccc(S(=O)(=O)Nc2nsc(N)n2)cc1 | inactive |
| CCOC(=O)c1[nH]c2ccccc2c1NC(=S)Nc1cccc(C)c1C | 46 µM (active) |
| CCN(Cc1ccccc1)c1ccc(/C=N/N2CCOCC2)cc1 | 57.8 µM (active) |
| Cc1cc(C(=O)NNC(=O)/C=C/c2ccco2)c(C)o1 | inactive |
| O=C(C1CCN(Cc2cc(Cl)ccc2O)CC1)N1CCN(Cc2ccccc2)CC1 | inactive |
| C=CCc1cccc(C=Nc2cc(Br)ccc2O)c1O | 16.2 µM (active) |
| OCCNCCSc1nc(C2CCCCC2)n(-c2ccccc2Cl)n1 | inactive |
| CC[n+]1c(/C=C/N(C)c2ccccc2)oc2ccc(Cl)cc21 | inactive |
| COc1cc(/C=N/NC(=O)c2[nH]nc3c2CCc2ccccc2-3)ccc1O | 56.5 µM (active) |
| COC(=O)c1[nH]c2ccc(Cl)cc2c1NC(=O)Oc1ccccc1 | 18.5 µM (active) |
| N=C(N)c1ccc(/C=C/c2ccc(C(=N)N)cc2O)cc1 | inactive |
| COc1ccc(NC2CCCN(C(=O)COc3ccc(C(C)=O)cc3)C2)cc1 (stereo unspecified) | 74.9 µM (active) |
| O=[N+]([O-])c1ccc(Oc2cccc3cccnc23)c([N+](=O)[O-])c1 | inactive |
